Reference: the supplement of paper PMC5662767
Counter-ions that a name gives are not always drawn.

Tested on: Drosophila S2 cl14 SmoIP sensor cells
Assay: normalized SmoIP GFP fluorescence (untreated unstimulated = 0%, untreated Hh-stimulated = 100%); higher = more Smo activation sensor fluorescence
Details: stimulation: mock conditioned medium (-Hh); compound concentration: 2 uM; 24 h
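Further: flow cytometry read-out as median GFP intensity of gated cells, compounds added 30 min before Hh-conditioned or mock medium, mock-treated cells serving as unstimulated baseline.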

Structure (SMILES)	normalized SmoIP GFP fluorescence
c1cnc2cc3c(cc2n1)[C@@H]1CNC[C@H]3C1 [Varenicline-tartrate]	2.97%
O=C(NOC[C@H](O)CO)c1ccc(F)c(F)c1Nc1ccc(I)cc1F	77.1%
CCOC(=O)[C@H](CCc1ccccc1)N[C@H]1CCc2ccccc2N(CC(=O)O)C1=O [Benazepril-hydrochloride]	1.35%
COc1cc2c(Nc3ccc(NC(=O)c4ccccc4)cc3)ncnc2cc1OCCCN1CCOCC1	6.52%
O=C(/C=C/c1ccc(CN(CCO)CCc2c[nH]c3ccccc23)cc1)NO	79.7%
c1cn2cc(-c3ccc4cn[nH]c4c3)nc(Nc3ccc(N4CCOCC4)cc3)c2n1	2.97%
CC(C)CCNC(=O)C(CC(C)C)NC(=O)C1OC1C(=O)O (centres undefined) [loxistatin-acid-e-64c]	34.9%
O=C(Nc1c[nH]nc1-c1nc2ccc(CN3CCOCC3)cc2[nH]1)NC1CC1	94.8%
COc1cc2c(Oc3ccc4[nH]c(C)cc4c3F)ncnc2cc1OCCCN1CCCC1 [Cediranib]	52.4%
CN1CCN(CCOc2cc(OC3CCOCC3)c3c(Nc4c(Cl)ccc5c4OCO5)ncnc3c2)CC1	10.4%
COc1ccc2cc(-c3nc(-c4ccc([S+](C)[O-])cc4)[nH]c3-c3ccncc3)ccc2c1 (centres undefined) [Tie2-kinase-inhibitor]	21.9%
NC(=S)N/N=C/c1ncccc1N [triapine]	-3.71%
C=CC(=O)Nc1cccc(Oc2nc(Nc3ccc(N4CCN(C)CC4)cc3)ncc2Cl)c1	11%
CS(=O)(=O)c1ccc(C(=O)Nc2ccc(Cl)c(-c3ccccn3)c2)c(Cl)c1	36.8%
